The panel holds about 83,000 compounds, 20% with a hit somewhere; the sample as a whole holds those more often.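 Testing used 96-well plates and a 48-hour single-concentration exposure. Example: -40 means 40% of the starting cells died.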 Unmarked numbers belong to inactive results. Activity calls are given as the source filed them.

In the test the test system is HOP-62 NSCLC. Kind of test: NCI-60 one-dose screen, 48 h (100 = growth as untreated, 0 = no growth, -100 = all killed). The following applies: 10 µM unless noted. The protocol:
Growth inhibition of the HOP-62 human Non-Small Cell Lung tumor cell line is measured as a screen for anti-cancer activity. Cells are grown in 96 well plates and exposed to the test compound for 48 hours. Compounds are tested at a single concentration, which is 10^-5 M for most compounds. The reported endpoint is percent growth (GI% or GIPRCNT), where numbers from 0 - 100% represent growth inhibition, and numbers from -100% - 0 represent cell death. For example, a value of 40 represents 60% growth inhibition. A value of 0 means no net growth occurred over the course of the experiment. A value of -40 indicates 40% of cells at the beginning of the experiment died by the end of the experiment. A value of -100 means all cells are dead at the end of the experiment.
NCI-60 Human Tumor Cell Lines Screen was performed using the standard one-dose NCI protocol, which is described in more detail at https://dtp.cancer.gov/discovery_development/nci-60/default.htm.
Compounds with GIPRCNT values below 10 were considered active. Activity score was based on GIPRCNT using the following formula: […]
Score is 0 for GIPRCNT values of 100 or above, 50 for GIPRCNT values of 0, and 100 for GIPRCNT values of -100.
As for `Cc1c(C(=O)NC(Cc2ccccc2)C(O)C(=O)NCc2ccc(F)cc2)[nH]c2ccccc2c1=O` (stereo not given), the growth is 99.2%.

Regarding `O=c1cc(-c2ccc(Cl)cc2)[nH]c2ccccc12`, the growth is 79.3%.

As for `CCN1C(=O)N(CC)C2Nn3c(s/c(=C\c4cccc([N+](=O)[O-])c4)c3=O)=NC21` (stereo not given), the growth was 62.3%. For `CC(CCc1ccc(Cl)c(Cl)c1)NCc1ccc(C(C)(C)C)cc1` (stereo not given) the value was 85.9%. For `COc1cccc(-c2nc3sccn3c2/C=C/C(=O)c2ccc(C(F)(F)F)cc2)c1` the value was 100%; for `COc1cccc(-c2nc3sccn3c2-c2ccnc(NCCNS(=O)(=O)c3ccc(C(F)(F)F)cc3)c2)c1`, 62%; for `Cc1ccc(C(=O)CSc2nc(-c3ccc(Br)cc3)c(C#N)c(=O)[nH]2)cc1`, 89.1%. For `CCN1C(=O)N(CC)C2C1NN=c1s/c(=C\c3cccs3)c(=O)n12` (stereo not given), the growth is 46.4%. For `Cc1cc(NCCCCNc2ccnc3cc(Cl)ccc23)nc(Nc2ccc(C(=O)N3CCCCC3)cc2)n1` the value was 21.2%; for `O=Cc1ccc(O)c2ncccc12`, 44.6%; for `COc1cc(N=Nc2cc(Cc3ccc(N(C)C)cc3)c(N)cc2N(C)C)c2ncccc2c1`, 20%.

`CSc1n(Cc2ccc3ccccc3c2)c(C)c[n+]1Cc1ccc2ccccc2c1`: the growth is 4.62% (active). Take `CCn1c(C)nc2cc(C(N)=O)ccc21`: the growth is 89.3%. With `COC(=O)[C@]12CC[C@@H](C)[C@H](C)[C@@H]1C1=CC[C@@H]3[C@@]4(C)C(C=O)=C[C@@](C)(COC(=O)c5ccco5)C4=CC[C@@]3(C)[C@]1(C)CC2` the figure was 7.71% (active). For `COc1cc(/C=N/n2c(CN3CCOCC3)nc3ccccc3c2=O)cc(OC)c1OC` the value was 96.4%; for `COc1cc(/C=C/C(=O)c2ccc(Nc3nc(Nc4ccc(F)cc4)nc(Nc4ccc(Cl)cc4)n3)cc2)cc(OC)c1OC`, 82.1%.

For `c1c[nH]c(CNC2CCCCC2)c1`, the growth was 103%. `Cn1cc(-c2csc(-c3cccc(F)c3)n2)c2cccnc21`: the growth is -69.2% [100 µM] (active). With `O=C(O)c1ccc2c(c1Cl)C(=O)c1ccccc1C2=O` the figure was 82.5%. With `O=C1/C(=C/c2ccccc2)CCc2nc3ccccc3c(/C=C/c3ccc(Cl)cc3)c21`, the growth is 110%. Take `N#CC1=C(NC=O)Oc2c(ccc3ccccc23)C1c1ccccc1` (stereo not given): the growth was 21.1%. With `COc1ccc(Cl)cc1NC(=O)C(Br)C(Br)C(=O)O` (stereo not given) the figure was 56.6%. With `Cc1ccc(C(=O)C2=C(O)C(=O)N(Cc3cccnc3)C2c2ccccc2F)o1` (stereo not given) the figure was 91.6%. For `O=C1CCc2c(sc3[nH]c(=S)n(-c4ccc(OC(F)(F)F)cc4)c(=O)c23)C1` the value was 53.1%; for `CN1CCN(CCCOc2ccc3nc(Nc4ccc(F)c(F)c4)ccc3c2)CC1`, 22.5%. In the case of `Cc1cccc(Cc2cnc(NC(=O)c3ccc4nnsc4c3)s2)c1`, the growth was 79.8%.

Consider `CC(=O)OC[C@H]1OC(Sc2sc(C(=O)c3ccc(Br)cc3)c(N)c2-c2nc3ccccc3s2)[C@H](OC(C)=O)[C@@H](OC(C)=O)[C@@H]1OC(C)=O` (stereo not given in full), for which the growth is 63.8%. For `CCC1(C2CCCC2)NC(=O)NC1=O` (stereo not given) the value was 115%; for `O=c1[nH]ccc2nc(N3CCC(O)CC3)nc(Nc3ccc(N4CCOCC4)cc3)c12`, 97.2%. For `O=C1/C(=C/c2ccc(Br)cc2)C=C(c2ccccc2)N1CCc1ccccc1` the value was -56.9% (active). For `COc1ccc2occ(C3=C(c4c[nH]c5ccccc45)C(=O)N(O)C3=O)c2c1` the value was 86.3%; for `CC(C)Sc1nc(NNC(N)=S)c(C#N)c(-c2ccc(F)cc2)n1`, 101%; for `COc1ccc(C2c3ccc4ccccc4c3Oc3nc(C)[nH]c(=O)c32)cc1` (stereo not given), 89%.

As to `COc1ccc(-c2nc3c(N)c(CO)c(C)nc3o2)cc1`, the growth is 90.3%. `CCOC(=O)c1c(/C=C/C(=O)O)nc2ccccc2c1/C=C/c1ccccc1`: the growth is 63.3%. For `COc1ccc(OC)c(-c2c(C#N)c(-c3ccc(Cl)cc3)nc3c2c(-c2ccccc2)nn3-c2ccccc2)c1` the value was 99.3%; for `O=c1ccn2nc3ccccc3c2[nH]1`, 88.4%. Take `OC(c1cccc(-n2ccc(C(F)(F)F)n2)c1)c1cnccc1NC1CCCCCC1` (stereo not given): the growth is 73.7%.

For `COc1cc(-c2nn(-c3ccccc3)cc2-c2ccnc(NCCNS(=O)(=O)c3ccc(Cl)cc3)n2)ccc1Cl`, the growth is 48%. For `C#Cc1cccc(NC(=O)c2ccc(NC(=O)CCl)cc2)c1` the value was 10.7% [8.25 µM].

The values are drawn from PubChem BioAssay (NCI).
